PfG6PD inh = PfG6PD (Plasmodium falciparum) enzyme inhibition; PfGluPho enzyme, NADPH resazurin-diaphorase fluorescence; inhibition, % at 20 µM; 350,000 tested, 0.78% active; AID 504690;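 active = inhibition reaching at least a set limit at 20 µM in the primary screen, cut at about 59% in these data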;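 note: 0% = DMSO wells with substrate and 100% = DMSO wells lacking glucose-6-phosphate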
PHOSPHO1 inh = inhibitors of human PHOSPHO1 phosphatase. Q8TCT1. recombinant PHOSPHO1, absorbance phosphatase assay. inhibition, % at 13.3 µM. 290,000 tested, 1.1% active. AID 1565; in the data active = inhibition above about 60%
Target sequence (Q8TCT1 whole entry, looked up): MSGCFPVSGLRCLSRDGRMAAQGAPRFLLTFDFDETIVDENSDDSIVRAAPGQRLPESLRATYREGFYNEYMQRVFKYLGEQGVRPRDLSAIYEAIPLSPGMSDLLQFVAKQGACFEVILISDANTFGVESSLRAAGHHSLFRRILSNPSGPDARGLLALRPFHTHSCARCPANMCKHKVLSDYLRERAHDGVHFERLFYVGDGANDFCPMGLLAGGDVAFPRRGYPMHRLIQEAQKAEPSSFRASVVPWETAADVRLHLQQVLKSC
M18AAP inhibitor = PfM18AAP enzyme inhibition; 290,000 tested, 1.2% active; inhibition, % at 7.35 µM; recombinant PfM18AAP, H-Glu-NHMec fluorogenic cleavage;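 active = inhibition above the campaign mean inhibition over all tested compounds plus 3 SD, cut at about 28% in these data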;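 note: 0% = plate median of test compound wells and 100% = 2 mM ZnCl2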
H9c2 protect = protects H9c2 cardiomyocytes from peroxide injury | 360,000 tested, 0.63% active | H2O2 injury protection, ATPLite, 2 h | protection from H2O2 cell death, % at 20 µM | AID 588492;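 active = compounds giving at least 50% protection of heart cells from peroxide-induced death in the single-dose screen, raw or plate-pattern-corrected value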;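 note: 0% = DMSO wells with peroxide and 100% = DMSO wells without peroxide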
ALR inh = inhibitors of human sulfhydryl oxidase ALR | P55789 | purified ALR, DTT oxidation, H2O2 HRP-luminol luminescence | inhibition, % (no concentration beside the values) | 290,000 tested, 3.8% active;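 active = mean replicate inhibition above about 79%, with every replicate also reaching it, limit read from the data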
Target sequence (P55789 whole entry, looked up): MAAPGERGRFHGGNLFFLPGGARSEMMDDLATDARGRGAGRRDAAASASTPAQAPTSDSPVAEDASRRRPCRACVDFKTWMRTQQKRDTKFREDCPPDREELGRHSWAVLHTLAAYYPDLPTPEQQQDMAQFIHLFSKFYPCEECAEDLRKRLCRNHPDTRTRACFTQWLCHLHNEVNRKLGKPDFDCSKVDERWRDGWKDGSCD
Numbers without * were called inactive. An excerpt weighted towards active compounds, which were near 5.6% of everything screened.

How did Cc1cccc(N2CCN(C(=O)C(C)C)CC2)c1C do in these assays?
PfG6PD inh: -5; PHOSPHO1 inh: 6; M18AAP inhibitor: 8; H9c2 protect: 6; ALR inh: 2

Results for O=C(/C=C/[C@H]1O[C@@H](n2cnc3c(NC(=O)c4ccccc4)ncnc32)[C@H](O)[C@@H]1O)NCc1ccc2c(c1)OCO2 ?
H9c2 protect: 0

Results for O=C(O)c1ccccc1C(=O)NNc1cccc(Cl)n1 ?
PfG6PD inh: 0; PHOSPHO1 inh: -8; M18AAP inhibitor: 45*; H9c2 protect: -3; ALR inh: -3

What do the screens show for `O=C1CSC(=S)N1N=Cc1c(F)cccc1Cl`?
PfG6PD inh: -8; H9c2 protect: 10

How did Cc1ccc(Nc2nc(C)cs2)cc1 do in these assays?
PfG6PD inh: 25; PHOSPHO1 inh: 65*; M18AAP inhibitor: -6; H9c2 protect: -5; ALR inh: 69

How did CCOc1cc(/C=C2\N=C3CCCCCN3C2=O)ccc1O do in these assays?
PfG6PD inh: -6; PHOSPHO1 inh: -14; M18AAP inhibitor: -4; H9c2 protect: -4; ALR inh: 99*

How did CC(=O)NN1C(=O)/C(=C\c2ccc(O)cc2)SC1=S do in these assays?
PfG6PD inh: -12; PHOSPHO1 inh: 28; M18AAP inhibitor: 18; H9c2 protect: -1; ALR inh: 99*

Results for O=C(CSc1nc(=O)n(CCCN2CCOCC2)c2c1CCCC2)Nc1ccccc1Cl ?
PfG6PD inh: -13; H9c2 protect: 3; ALR inh: -4

How did Cc1cc(OCc2cc(C(=O)NCc3csc(C(C)C)n3)no2)cc(C)c1Cl do in these assays?
PfG6PD inh: 8; PHOSPHO1 inh: 68*; M18AAP inhibitor: 7; H9c2 protect: -12; ALR inh: -4

How did COc1ccc(-c2cc3ccccc3n2CC(O)CN2CCN(CCO)CC2)cc1 (configuration not stated) do in these assays?
PfG6PD inh: -10; PHOSPHO1 inh: 11; M18AAP inhibitor: 2; H9c2 protect: 8; ALR inh: 96*

What do the screens show for `O=C(NNC(=O)C1CC(c2cccs2)=NO1)Nc1ccc(Cl)cc1` (configuration not stated)?
PfG6PD inh: -4; PHOSPHO1 inh: 5; M18AAP inhibitor: 1; H9c2 protect: -5; ALR inh: -4

How did CCC/C(=N/NC(=O)c1ccccc1Cl)c1ccccc1 do in these assays?
PfG6PD inh: 14; PHOSPHO1 inh: -10; M18AAP inhibitor: 6; H9c2 protect: -5; ALR inh: -1

What do the screens show for `CC1CCCC(C(=O)O)N1C(=O)CCS` (configuration not stated)?
PfG6PD inh: -6; PHOSPHO1 inh: 62*; M18AAP inhibitor: -13; H9c2 protect: 3; ALR inh: -33

How did Cc1nn(Cc2ccccc2)c(N)c1C#N do in these assays?
PfG6PD inh: 0; PHOSPHO1 inh: 10; M18AAP inhibitor: -1; H9c2 protect: 31; ALR inh: -7

What do the screens show for `COc1ccc(NC(=O)CSCC(=O)Nc2sccc2C#N)cc1`?
PfG6PD inh: 7; H9c2 protect: 4; ALR inh: 99*

What do the screens show for `Cc1ccc(-n2c(N)c(C(=O)NCc3ccco3)sc2=S)cc1`?
PfG6PD inh: 59; PHOSPHO1 inh: 23; M18AAP inhibitor: 6; H9c2 protect: 9; ALR inh: 4

How did Cc1[nH]c2ccccc2c1NC(=O)CN1CCN(Cc2ccc3c(c2)OCO3)CC1 do in these assays?
PHOSPHO1 inh: 97*; M18AAP inhibitor: 9

How did COc1cc(/C=N/NS(=O)(=O)c2ccc(C(C)(C)C)cc2)cc([N+](=O)[O-])c1O do in these assays?
PfG6PD inh: -11; PHOSPHO1 inh: 46; M18AAP inhibitor: 8; H9c2 protect: -3; ALR inh: 65

Results for CS(=O)(=O)O/N=C1\CCCCC1c1ccc([N+](=O)[O-])cc1[N+](=O)[O-] (configuration not stated) ?
PfG6PD inh: 8; PHOSPHO1 inh: 37; M18AAP inhibitor: 0; H9c2 protect: -4; ALR inh: -19

How did O=C(Nc1nnc(-c2ccco2)o1)c1cccc(Cl)c1 do in these assays?
PfG6PD inh: -8; PHOSPHO1 inh: 27; M18AAP inhibitor: -2; H9c2 protect: 12; ALR inh: 96*

Results for O=C(Nc1nnc([C@H]2C[C@H](O)[C@@H](CO)O2)s1)Nc1cccc(Cl)c1Cl ?
H9c2 protect: 1

What do the screens show for `CN(C)C=NC1=NN(c2cccc(C(F)(F)F)c2)CC1`?
PfG6PD inh: 22; PHOSPHO1 inh: 97*; M18AAP inhibitor: -10; H9c2 protect: -5; ALR inh: 95*

What do the screens show for `Cc1ccccc1/C=N/n1c(-c2ccccn2)n[nH]c1=S`?
PfG6PD inh: 27; PHOSPHO1 inh: 20; M18AAP inhibitor: 2; H9c2 protect: 6

Results for COc1ccc(/C=C2/C(=O)N(c3c(F)c(F)c(F)c(F)c3F)N=C2C)cc1 ?
PfG6PD inh: 2; PHOSPHO1 inh: 50; M18AAP inhibitor: 16; H9c2 protect: -4; ALR inh: 90*

What do the screens show for `O=C(NCCN1CCOCC1)c1ccc2c(c1)N(Cc1ccccc1)CCS2`?
PfG6PD inh: 14; PHOSPHO1 inh: 2; M18AAP inhibitor: 2; H9c2 protect: 3; ALR inh: 100*

How did CCOC(=O)c1ccc(NC(=O)CSC2=NC(=O)C(CC)C(=O)N2)cc1 (configuration not stated) do in these assays?
PfG6PD inh: -22; PHOSPHO1 inh: -12; M18AAP inhibitor: 22; H9c2 protect: 4; ALR inh: 99*

How did COc1ccc(CNC(=S)Nc2ccccc2)cc1 do in these assays?
PfG6PD inh: 3; PHOSPHO1 inh: 45; M18AAP inhibitor: 10; H9c2 protect: -8; ALR inh: -3

How did CCn1c(=O)n(CC)c2cc(N3CCCC3)c(NC(=O)c3cc(Br)ccc3OC)cc21 do in these assays?
PfG6PD inh: 38; PHOSPHO1 inh: 2; M18AAP inhibitor: 30*; ALR inh: 11

Results for O=C(CCN1CCOCC1)NNC(=O)Nc1cccc(C(F)(F)F)c1 ?
PfG6PD inh: 6; PHOSPHO1 inh: 56; M18AAP inhibitor: 2; H9c2 protect: 1; ALR inh: -4

Results for Nc1nc2cc(S(=O)(=O)NC3=NCCCCC3)ccc2s1 ?
PfG6PD inh: 36; PHOSPHO1 inh: 25; M18AAP inhibitor: 3; H9c2 protect: -6; ALR inh: 91*

What do the screens show for `CCS(=O)(=O)c1ccc(C(=O)NC2CC2)c(Cl)c1Cl`?
PfG6PD inh: -9; PHOSPHO1 inh: 60*; M18AAP inhibitor: -12; H9c2 protect: -2; ALR inh: -14

How did CCN(c1ccc(NC(=O)COC(=O)c2cccs2)cc1)C(C)C do in these assays?
PfG6PD inh: 14; PHOSPHO1 inh: 33; M18AAP inhibitor: 10; H9c2 protect: -6; ALR inh: 99*

How did CC(C)CNC(=O)Nc1ccccc1F do in these assays?
PfG6PD inh: 0; PHOSPHO1 inh: 53; M18AAP inhibitor: -2; H9c2 protect: -2; ALR inh: -1

High-throughput results from PubChem.
